Test results: PubChem BioAssay AID504861 (Broad Institute, 2011)
About 290 (24%) of roughly 1,200 compounds were called active. Another 3% or so got no clear call; they are omitted.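 The calls were made as follows: active = compounds lowering cell viability signal with fitted half-maximal concentration at most ten times their highest tested concentration; inconclusive = flat fit with 30 to 70% signal loss, or poor fit; inactive = the rest.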 Only a sample is shown. Entries with a potency or affinity are not part of this list.

test: HEK293T cell viability reduction, dose response, cytotoxicity control for LMP1 NF-kB inhibitor project, CellTiter-Glo luminescence, cherry-picks (AID 504861); conditions: CellTiter-Glo ATP luminescence, 48 h; series mostly up to 26 µM

SMILES | outcome
CCn1c2ccccc2c2cc(/C=N/NC(=O)c3ccncc3)ccc21 | inactive
COc1ccc(CCNC(=O)c2nnn(-c3ccc4c(c3)OCCO4)c2N)cc1OC | inactive
CNS(=O)(=O)c1cccc(C(=O)OCC(=O)c2ccc3c(c2)OCCO3)c1 | inactive
O=C(c1noc2c1CCCC2)N1CCCCC1 | inactive
CC[C@H]1OC(=O)[C@H](C)[C@@H](O[C@H]2C[C@@](C)(OC)[C@@H](O)[C@H](C)O2)[C@H](C)[C@@H](O[C@@H]2O[C@H](C)C[C@H](N(C)C)[C@H]2O)[C@](C)(O)C[C@@H](C)C(=NOCOCCOC)[C@H](C)[C@@H](O)[C@]1(C)O | inactive
COc1cc2c(cc1OC)-c1cc(Nc3ccc4c(c3)OCCO4)nc(=O)n1CC2 | inactive
Cc1nc2ncccn2c1-c1csc(Nc2ccccc2)n1 | inactive
CCOC(=O)C1=C(C)NC(C)=C(C(=O)OCC)C1c1cn(-c2ccccc2)nc1-c1ccco1 | inactive
COCCn1c(SCCN2CCOCC2)nc2c1c(=O)[nH]c(=O)n2C | inactive
Cc1cccc(NC(=O)c2cnc3ccccn3c2=O)c1 | inactive
CC(C)c1nnc(NC(=O)c2ccc(N3C(=O)CCC3=O)cc2)s1 | inactive
COc1ccc(-n2c(SCC(=O)Nc3cc(C)on3)nc3c(c2=O)SCC3)cc1 | inactive
COc1ccc(/C=N/N=C/c2ccc(OC)c(OC)c2)cc1OC | inactive
COc1cc(/C=C2/SC(=S)N(Cc3ccccc3)C2=O)ccc1OCC(=O)O | inactive
CCOCCCn1c(=S)[nH]c2ncccc2c1=O | inactive
O=c1c2c(nc3c(-c4ccc(Cl)cc4)c[nH]n13)CCCC2 | inactive
CC(=NNC(=S)N1CCCCCC1)c1cccc2cccnc12 | inactive
CC1=C(CC(=O)O)c2cc(F)ccc2C1=Cc1ccc(S(C)(=O)=O)cc1 | inactive
COc1ccc(OC)c(CCNC(=O)CCn2nc(C)c3c(C)n(-c4ccccc4)nc3c2=O)c1 | inactive
COCCn1c(C)cc(C(=O)COC(=O)C23CC4CC(CC(O)(C4)C2)C3)c1C | inactive
CC1CCc2nc(N)c(C#N)c(-c3cccnc3)c2C1 (stereo not drawn) | inactive
N#CCN(N=Nc1ccccc1)c1ccccc1 | inactive
CC(NC(=O)CCOc1ccccc1)c1ccccc1 (stereo not drawn) | inactive
C[C@@H](OC(=O)c1[nH]cnc1C(=O)N1CCc2ccccc2C1)c1ccccc1 | inactive
COc1cccc(-c2nnc(NC(=O)c3ccc(S(=O)(=O)N(CC(C)C)CC(C)C)cc3)o2)c1 | inactive
CCn1c2ccccc2c2cc(/C=N/n3cnnc3)ccc21 | inactive
C=CC[N+](C)(C)C/C(Cl)=C(\Cl)c1ccccc1 | inactive
O=[N+]([O-])c1ccc(Cl)c(S(=O)(=O)NCC2CCCO2)c1 (stereo not drawn) | inactive
